Nine compounds from PubChem BioAssay (NCI) can be followed below.

Experiment in all cases: NCI-60 one-dose screen, 48 h (100 = growth as untreated, 0 = no growth, -100 = all killed)
For experiment [1], the system named is HCT-15 colon. To be noted: 10 µM unless noted.
Experiment [2] has as its system HT29 colon. To be noted: 10 µM unless noted.
In experiment [3] the test system is SNB-75 CNS. To be noted: 10 µM unless noted.
Experiment [4] relates to SNB-19 CNS. To be noted: 10 µM unless noted.
Experiment [5] has as its system U251 CNS. To be noted: 10 µM unless noted.
In experiment [6] the test system is PC-3 prostate. To be noted: 10 µM unless noted.
The subject of experiment [7] is UACC-62 melanoma. To be noted: 10 µM unless noted.
The subject of experiment [8] is LOX IMVI melanoma. To be noted: 10 µM.
Experiment [9] concerns SK-MEL-28 melanoma. To be noted: 10 µM unless noted.
In experiment [10] the test system is SK-MEL-2 melanoma. To be noted: 10 µM unless noted.
The subject of experiment [11] is EKVX NSCLC. To be noted: 10 µM unless noted.
In experiment [12] the test system is SN12C renal. To be noted: 10 µM unless noted.
Experiment [13] relates to UO-31 renal. To be noted: 10 µM unless noted.
Experiment [14] deals with TK-10 renal. To be noted: 10 µM unless noted.
For experiment [15], the system named is ACHN renal. To be noted: 10 µM unless noted.
Experiment [16] concerns CAKI-1 renal. To be noted: 10 µM unless noted.
Experiment [17] has as its system A498 renal. To be noted: 10 µM unless noted.
Experiment [18] deals with CCRF-CEM leukemia. To be noted: 10 µM unless noted.
The subject of experiment [19] is SK-MEL-5 melanoma. To be noted: 10 µM unless noted.
The test system of experiment [20] is MOLT-4 leukemia. To be noted: 10 µM unless noted.

The panel holds about 83,000 compounds, 20% with a hit somewhere; the sample as a whole holds those more often.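 Negative percent growth values reflect cell death: -40 means 40% of the cells present at the start died, and -100 means all died.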 A number with no mark means an inactive call. The source made the active and inactive calls. The calls were made as follows: active = growth percent below 10; inactive = the rest.

On to `COc1ccc(C(=O)/C=C/c2ccc3ccccc3c2)cc1S(N)(=O)=O`, for which the growth in experiment [1] was -87.1% (active); in experiment [2], -26.5% (active); in experiment [3], -15.5% (active); in experiment [4], -49.6% (active); in experiment [5], -96.3% (active); in experiment [6], -11.9% (active). The growth in experiment [7] was -55.6% (active); in experiment [8] it was -89.1% (active); in experiment [9] it was -41.5% (active); in experiment [10] it was 53.4%; in experiment [11] it was -73.4% (active); in [12], -43.7% (active). The growth in experiment [13] was -87.2% (active); in [14], -82.3% (active); in experiment [15] it was -92.2% (active); in experiment [16], 2.11% (active); in experiment [17], 97.2%; in experiment [18], 5.96% (active).
On to `COc1ccc(C2=NN(c3ccccc3)C(c3ccc(OCc4ccccc4)c(OC)c3)C2)cc1OC` (stereo not given), for which the growth was 93.8% in experiment [1]; 86.6% in experiment [2]; 97.3% in experiment [3]; 98.9% in [4]; 108% in experiment [5]; 92.7% in experiment [6]. Besides, the growth was 85.1% in experiment [7]; 105% in experiment [8]; 104% in experiment [9]; 86.5% in experiment [10]; 93% in experiment [11]; 100% in experiment [12]. Besides, the growth was 86.8% in [13], 99.4% in [15], 88.7% in [16] and 118% in experiment [17].
As for `COc1ccc(C(=O)Nc2n[nH]c(Nc3ccccc3)c2C#N)cc1`, the growth in [1] was 102%; in experiment [2], 112%; in experiment [3], 112%; in experiment [4], 99.5%; in [5] it was 111%; in experiment [6], 111%. Moreover, the growth in experiment [7] was 99.6%; in experiment [8], 98.3%; in experiment [9], 103%; in [10] it was 110%; in [12], 110%; in experiment [13], 90.7%. Besides, the growth in experiment [14] is 99.9%; in experiment [15] it was 99.3%; in [16] it was 103%; in [17], 108%; in [18] it was 114%.
Turning to `COc1cc(OC)cc(C(=O)Nc2cccc(-c3cn(-c4ccc(S(N)(=O)=O)cc4)nn3)c2)c1`, the growth in experiment [1] is 92.2%; in [2] it was 114%; in experiment [3], 51.7%; in experiment [4], 17.8%; in experiment [5], 32.2%; in [6] it was 91.4%. In addition, the growth in experiment [7] was 80.4%; in experiment [8] it was 69.3%; in experiment [9], 81.1%; in experiment [10], 92.6%; in experiment [11], 78.8%; in [12] it was 70%. Moreover, the growth in [13] was 96.3%; in experiment [14], 94.8%; in [15], 88.5%; in experiment [16] it was 60.8%; in experiment [17], 116%; in experiment [18], 105%.
On to `COc1ccccc1/C=C/C(=O)c1ccc(OC)c(S(N)(=O)=O)c1`, for which the growth in experiment [1] was 7.53% (active); in experiment [2] it was 18.7%; in experiment [3], 8.99% (active); in [4] it was 27.3%; in [5], 5.14% (active); in [6], 48.5%. Also, the growth was 44.4% in experiment [7]; 1.03% (active) in experiment [8]; 38.7% in [9]; 78.4% in experiment [10]; 23.2% in experiment [11]; 15.5% in experiment [12]. The growth in experiment [13] was 24.7%; in experiment [14] it was 41.5%; in experiment [15], 21.4%; in [16], 20.9%; in experiment [17], 105%; in experiment [18], 6.32% (active).
As to `Cc1cc2nc3c4ccccc4n(CC4=NCCN4)c3nc2cc1C`, the growth was 0.357% (active) in [1]; -74.3% (active) in experiment [2]; 25.1% in [3]; 15.8% in [4]; -72.5% (active) in experiment [5]; -91.7% (active) in experiment [19]. The growth is -91.2% (active) in experiment [7]; -93.5% (active) in experiment [9]; 66.7% in [10]; 60.4% in experiment [11]; -6.68% (active) in experiment [12]; -95.2% (active) in [13]. For the same compound, the growth in experiment [14] is 64.4%; in experiment [15] it was -100% (active); in experiment [16], -70% (active); in experiment [17], 63.8%; in [20], -19.4% (active).
Regarding `COc1ccc(-c2nnc3ccc(N/N=C/c4ccc(O)cc4)nn23)cc1`, the growth in experiment [1] was 26.7%; in experiment [2], 87.4%; in experiment [3] it was 53.6%; in experiment [4] it was 67.5%; in [5], 67.6%; in experiment [6], 40.5%. Further, the growth in experiment [7] is 58.8%; in experiment [8] it was -54.8% (active); in experiment [9], 69.1%; in experiment [10] it was 73.2%; in experiment [12], 42.3%; in experiment [13], 30.3%. The growth was 38.9% in [14], 43.5% in experiment [15], 91.9% in [17] and 14.1% in experiment [18].
Turning to `NS(=O)(=O)c1ccc(-n2cc(-c3cccc(NC(=O)c4cc(Cl)cc(Cl)c4)c3)nn2)cc1`, the growth in experiment [1] was 94.7%; in experiment [2] it was 32.1%; in experiment [3], 86.2%; in [4], 68.6%; in [5], -45.9% (active); in experiment [6] it was 69.7%. Also, the growth in experiment [7] was 69.6%; in [8] it was 2.52% (active); in experiment [9], 45.3%; in experiment [10], 96.7%; in experiment [11], 88.8%; in [12], 88%. Besides, the growth in experiment [13] was 115%; in [15], 95.8%; in experiment [16], 94.2%; in experiment [17] it was 135%; in experiment [18], 56.7%.
Turning to `CC1=C(C(=O)c2ccccc2)C(c2cccc(Cl)c2Cl)n2c(nc3ccccc32)N1` (stereo not given), the growth in experiment [1] is 68.7%; in experiment [2], 54.6%; in experiment [3] it was 43%; in [4], 39.3%; in experiment [6], 45%; in experiment [19] it was 54.5%. The growth in experiment [7] was 36.6%; in experiment [9], 90.2%; in experiment [10], 76%; in experiment [11], 46.3%; in experiment [12], 53.6%; in [13], 67.7%. Besides, the growth in [14] is 102%; in [15] it was 71.9%; in experiment [16], 47%; in [17], 116%; in [18], 40.5%; in [20], 45.6%.
